An excerpt weighted towards active compounds, which were near 1.2% of everything screened.
APOBEC3G inh = inhibitors of human APOBEC3G DNA deaminase | Q9HC16 | recombinant A3G, ssDNA deamination FAM/TAMRA fluorescence | inhibition, % at 20 µM | hit rate 0.28% among 330,000;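 active = inhibition of at least 40% at 20 µM, with no more than 30% in the related APOBEC3A deaminase screen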;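 note: plate controls were DMSO wells with A3G for no effect and wells lacking A3G enzyme for full effect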
Target sequence (Q9HC16 whole entry, looked up): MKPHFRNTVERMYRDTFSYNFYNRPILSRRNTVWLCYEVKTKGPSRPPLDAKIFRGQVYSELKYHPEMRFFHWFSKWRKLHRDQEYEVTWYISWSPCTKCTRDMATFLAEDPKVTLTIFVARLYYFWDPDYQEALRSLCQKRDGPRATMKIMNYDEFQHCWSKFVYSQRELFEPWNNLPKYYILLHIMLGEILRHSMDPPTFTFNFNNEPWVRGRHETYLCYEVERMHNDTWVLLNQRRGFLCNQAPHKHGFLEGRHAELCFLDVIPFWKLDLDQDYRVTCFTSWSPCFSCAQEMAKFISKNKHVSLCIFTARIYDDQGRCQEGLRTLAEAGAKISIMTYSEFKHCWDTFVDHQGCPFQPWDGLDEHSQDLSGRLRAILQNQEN
NALP1 inh = blocks the NALP1 inflammasome reconstituted in yeast. S. cerevisiae NALP1/ASC/caspase-1 growth, X-gal OD620, 72 h. AID 2071. hit rate 0.61% among 280,000. inhibition, % at 10 µM; in the data active = inhibition mostly above about 24%, no sharp cut-off; inactive = mostly below about 32%
PolyA inh = inhibitors of polyadenylation in S. cerevisiae; AID 1875; activity score, % at 12 µM; S. cerevisiae SKY197-pL101 polyadenylation reporter, beta-gal luminescence; efflux-impaired pdr1/pdr3 knockout yeast; score 100 = 6 SD above DMSO; hit rate 0.02% among 300,000;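 active = lowest replicate activity score at least 50, where 100 means six control SD above control mean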;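 note: yeast exposed to compound for 9 h at 30 °C; higher score means more reporter readthrough which indicates perturbed polyadenylation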
APOBEC3A inh = blocks human APOBEC3A ssDNA deamination | P31941 | recombinant A3A, FAM/TAMRA ssDNA deamination fluorescence | inhibition, % at 20 µM | hit rate 0.41% among 330,000 | AID 493011;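 active = at least 40% inhibition at 20 µM here, with at most 30% in a related deaminase screen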;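 note: plate controls were A3A with DMSO for no effect and wells lacking A3A enzyme for full effect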
Target sequence (P31941 whole entry, looked up): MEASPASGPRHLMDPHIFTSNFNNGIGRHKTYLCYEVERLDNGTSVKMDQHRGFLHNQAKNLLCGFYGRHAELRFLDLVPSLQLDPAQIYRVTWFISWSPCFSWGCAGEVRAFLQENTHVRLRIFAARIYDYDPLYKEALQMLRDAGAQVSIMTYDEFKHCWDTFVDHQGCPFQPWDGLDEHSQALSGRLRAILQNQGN
The depositor's hits bear a star; ! = not active in a repeat.

For O=C(NNC(=S)NC1CC2C=CC1C2)c1cccnc1 (stereo not given) the results were APOBEC3G inh -4.6, NALP1 inh -2.0, PolyA inh 66.0* and APOBEC3A inh -5.2.
For CC(NC(=O)/C(C#N)=C/c1ccc([N+](=O)[O-])o1)c1ccccc1 (stereo not given) the results were APOBEC3G inh -2.8, NALP1 inh 68.5*, PolyA inh -57.5 and APOBEC3A inh 6.3.
Screening CC(Sc1nnc(N)s1)C(=O)Nc1nccs1 (stereo not given) returned APOBEC3G inh -3.0, NALP1 inh 7.4, PolyA inh 18.0 and APOBEC3A inh -1.9.
Screening CCCNC(=O)C(Cc1ccccc1)NC(=O)c1cccc([N+](=O)[O-])c1 (stereo not given) returned APOBEC3G inh -4.1 and APOBEC3A inh -2.2.
For COc1ccc(CNCCC(c2ccc(F)cc2)c2ccc(OC)cc2)cc1 (stereo not given) the results were APOBEC3G inh -10.3, NALP1 inh 79.1*, PolyA inh 9.1 and APOBEC3A inh 0.6.
`COc1ccc(S(=O)(=O)N2CCCCCC2)cc1C(=O)N(CC(C)C)C1CCS(=O)(=O)C1` (stereo not given) gave APOBEC3G inh -4.5, PolyA inh -11.7 and APOBEC3A inh -2.3.
Screening COc1cc(C(=O)NCCC(=O)NCc2c(F)cc(F)cc2F)cc(OC)c1OC returned APOBEC3G inh -4.0, NALP1 inh -12.7, PolyA inh 7.8 and APOBEC3A inh -4.0.
O=C(COC(=O)Cc1ccc(S(=O)(=O)N2CCOCC2)s1)Nc1ccc2c(c1)OCO2 was read as APOBEC3G inh -1.4, NALP1 inh 13.9, PolyA inh 105.7* and APOBEC3A inh -0.4.
Screening CCc1ccccc1NC(=O)CN(C)C(=O)COC(=O)c1ccco1 returned APOBEC3G inh -5.9 and APOBEC3A inh 0.5.
COc1ccccc1OCC(=O)Nc1ccc(Cl)cc1 was read as APOBEC3G inh -8.7, NALP1 inh 3.2, PolyA inh -18.3 and APOBEC3A inh -1.7.
Screening CC1=CC(=O)C=CC1(C)C(Cl)Cl (stereo not given) returned APOBEC3G inh -7.1, NALP1 inh 23.4*, PolyA inh 12.4 and APOBEC3A inh -4.8.
`CCOc1ccc(S(=O)(=O)Nc2cccc(N(C)S(C)(=O)=O)c2)cc1` gave APOBEC3G inh -5.2, NALP1 inh 41.7*, PolyA inh 17.8 and APOBEC3A inh -4.8.
`CCCCCCCCC[n+]1cccc2c3ccccc3ccc21` gave APOBEC3G inh 1.2, NALP1 inh 24.6, PolyA inh -9.2 and APOBEC3A inh 1.1.
COCCCNS(=O)(=O)c1ccc(S(=O)(=O)N2CCCC2)cc1 was read as APOBEC3G inh 0.8, NALP1 inh 38.4*, PolyA inh -2.5 and APOBEC3A inh 1.4.
Cc1ccccc1OCC(O)Cn1c(=N)n(CCN2CCOCC2)c2ccccc21 (stereo not given) was read as APOBEC3G inh -0.6, NALP1 inh 42.8*!, PolyA inh -3.0 and APOBEC3A inh 1.9.
CCOC(=O)c1c(N)nn(C(=O)C(C)C)c1-c1ccccc1 was read as APOBEC3G inh -6.0, NALP1 inh 37.5*, PolyA inh 7.3 and APOBEC3A inh -1.9.
`CCSc1nnc(-c2c[nH]c3ccccc23)o1` gave APOBEC3G inh 5.6, NALP1 inh 36.8*, PolyA inh -0.4 and APOBEC3A inh -0.6.
Screening CCCc1nn(C)c(C(=O)Nc2cccc(C)c2)c1Cl returned APOBEC3G inh -7.6, NALP1 inh 46.3*, PolyA inh -10.9 and APOBEC3A inh -7.8.
`CN(C(=O)COC(=O)c1cc([N+](=O)[O-])ccc1Sc1ccccc1)C1CCS(=O)(=O)C1` (stereo not given) gave APOBEC3G inh -5.5, NALP1 inh 28.1*, PolyA inh -7.9 and APOBEC3A inh -1.4.
CC/C(=N\NC(=O)c1nnn(-c2nonc2N)c1CN(C)c1ccccc1)c1ccccc1 was read as APOBEC3G inh -4.0, NALP1 inh -2.7, PolyA inh -12.5 and APOBEC3A inh -3.6.
CC(C)(C)c1cc(CP(=O)(c2ccccc2)c2ccccc2)cc(C(C)(C)C)c1O was read as APOBEC3G inh 0.8, NALP1 inh 15.2, PolyA inh -7.6 and APOBEC3A inh -1.9.
Screening O=C(Cc1ccccc1[N+](=O)[O-])NNC(=O)c1cccs1 returned APOBEC3G inh -2.6 and APOBEC3A inh -3.1.
`Cc1ccc(NC(=O)COC(=O)c2ccc[n+]([O-])c2)c(Br)c1` gave APOBEC3G inh -5.4 and APOBEC3A inh -4.2.
Screening CC(C)c1nnc(NC(=O)CN2C(=O)c3ccccc3C2=O)s1 returned APOBEC3G inh -4.2, NALP1 inh 21.4, PolyA inh -16.8 and APOBEC3A inh -4.9.
CN(C)C(=O)C(Sc1ccc(S(=O)(=O)N2CCCC2)cn1)c1ccccc1 (stereo not given) was read as APOBEC3G inh -10.6 and APOBEC3A inh -6.5.
Screening COc1ccc(C2NCCc3c2[nH]c2ccccc32)cc1CSc1nc2ccccc2s1 (stereo not given) returned NALP1 inh 57.3* and PolyA inh -15.2.
`COCCOc1ccc(C(F)(F)F)cc1NC(=O)COC(=O)Cc1c[nH]c2ccccc12` gave APOBEC3G inh -8.6 and APOBEC3A inh -6.0.
Screening CCS(=O)(=O)Nc1ccc(NC(C)=O)cc1 returned APOBEC3G inh -1.0, NALP1 inh 36.4*, PolyA inh 1.3 and APOBEC3A inh -2.7.
`Cc1ccc(S(=O)(=O)c2ncccc2[N+](=O)[O-])cc1` gave APOBEC3G inh -8.5, NALP1 inh 36.1*, PolyA inh -8.5 and APOBEC3A inh -4.6.
For Cc1noc(NS(=O)(=O)c2ccc(NC(=O)c3oc4ccc(Cl)cc4c3C)cc2)c1C the results were APOBEC3G inh -6.9, NALP1 inh 2.3, PolyA inh 3.5 and APOBEC3A inh -4.4.
CNC(CC(=O)c1ccc([N+](=O)[O-])cc1)C(Cl)(Cl)Cl (stereo not given) was read as NALP1 inh 115.3*.
Screening COc1ccc(C(=S)N2CCN(c3cccc(Cl)c3)CC2)c(OC)c1 returned APOBEC3G inh -1.5, NALP1 inh 7.4, PolyA inh -16.5 and APOBEC3A inh 1.9.
`COc1cc(NC(C)CCc2ccccc2)cc(OC)c1OC` (stereo not given) gave APOBEC3G inh -6.6, NALP1 inh 13.5, PolyA inh 25.0 and APOBEC3A inh -6.8.
Screening COc1cnc(-c2ccccn2)nc1Oc1ccccc1 returned APOBEC3G inh -10.2, NALP1 inh 21.3*, PolyA inh -23.2 and APOBEC3A inh -2.1.
`CCc1nc(Nc2ccc3c(c2)OCCO3)c2oc3ccccc3c2n1` gave APOBEC3G inh -3.2, NALP1 inh 33.8*, PolyA inh -14.0 and APOBEC3A inh 1.1.
Screening O=C(CSc1nnc(-c2cccnc2)o1)Nc1nccs1 returned APOBEC3G inh -14.1, PolyA inh -3.4 and APOBEC3A inh -4.6.
For COc1cc(C)ccc1OCc1cc(C(=O)N2CCN(C3CCCCC3)CC2)no1 the results were APOBEC3G inh 1.4, NALP1 inh 24.9, PolyA inh -8.0 and APOBEC3A inh -0.4.
For C=CCNCCCOc1ccc(Cl)cc1Br the results were APOBEC3G inh -6.8, NALP1 inh 46.4*, PolyA inh -1.4 and APOBEC3A inh -1.8.
For CC(C)(C)C1=CC(=O)C(=O)C(C(C)(C)C)=C1 the results were APOBEC3G inh -1.2, NALP1 inh 51.0*, PolyA inh -76.6 and APOBEC3A inh 2.9.

Screens from PubChem.
